# PubChem BioAssay (NCATS)
# Several values for one entry are separate records, joined by “and”; a condition that tells them apart may be missing. Equal entries are not always repeated. Inconclusive results are not listed. Activity calls are given as the source filed them. Unless noted, calls come from the whole dose curve; as a rule, active = well fitted curve in the direction sought with a large enough effect in the repeat runs; inconclusive = weak or mixed curves; inactive = no such curve, though single readings can be large; an effect the other way counts as inactive or inconclusive.
# Assays:
# [1] = target: Cytochrome P450 2C9 (Homo sapiens) (UniProt P11712); experiment: Cytochrome P450 family 2 subfamily C member 9 (CYP2C9) small molecule antagonists: luciferase biochemical (cell-free) qHTS assay (AID 1645842); details: P450-Glo CYP2C9 enzyme assay, luciferin luminescence; series mostly up to 57.4 µM; note: nearly all actives have a fitted effect of over 55% in size; note: potency is the fitted concentration of half-maximal effect
# Chain of Cytochrome P450 2C9 (Homo sapiens) (P11712 whole entry, looked up): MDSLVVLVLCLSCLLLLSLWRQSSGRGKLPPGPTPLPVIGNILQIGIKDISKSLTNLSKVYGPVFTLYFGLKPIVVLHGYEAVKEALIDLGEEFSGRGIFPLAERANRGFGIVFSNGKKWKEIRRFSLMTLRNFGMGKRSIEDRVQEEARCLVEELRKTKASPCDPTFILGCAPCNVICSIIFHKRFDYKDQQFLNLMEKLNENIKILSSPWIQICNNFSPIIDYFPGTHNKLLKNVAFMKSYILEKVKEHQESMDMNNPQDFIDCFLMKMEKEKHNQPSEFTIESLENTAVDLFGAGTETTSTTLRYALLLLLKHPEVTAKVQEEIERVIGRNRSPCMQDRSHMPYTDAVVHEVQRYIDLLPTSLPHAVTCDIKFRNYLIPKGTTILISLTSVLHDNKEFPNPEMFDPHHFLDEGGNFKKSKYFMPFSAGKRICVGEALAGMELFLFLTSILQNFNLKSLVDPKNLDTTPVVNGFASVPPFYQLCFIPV
# Summary of the method: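 Luminescence, after 20 min with luciferin detection reagent, reflected CYP2C9 turnover during a 1 h NADPH-driven reaction at 37C. Enzyme-substrate mix contained 0.4% bovine serum albumin and was preincubated with compound 10 min at room temperature.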
# [2] = Counterscreen qHTS for small molecule stabilizers of the endoplasmic reticulum resident proteome: GLuc-NoTag assay (AID 1508627; active = well fitted curve in the direction sought with a large enough effect; an effect the other way counts as inactive or inconclusive; note: potency is the fitted concentration of half-maximal effect); details: Gaussia luciferase NoTag secretion counterscreen, luminescence; thapsigargin 100 nM for final 4 h
# Summary of the method: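 SH-SY5Y cells stably expressing constitutively secreted GLuc without SERCaMP tag, exposed to compound for 19 hr, then to 100 nM thapsigargin for 4 hr at 37C. Medium luciferase was read by coelenterazine luminescence without lysis.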
# [3] = Confirmatory qHTS for small molecule stabilizers of the endoplasmic reticulum resident proteome: Secreted ER Calcium Modulated Protein (SERCaMP) assay (AID 1508628; active = well fitted curve in the direction sought with a large enough effect; an effect the other way counts as inactive or inconclusive; note: nearly all actives have a fitted effect of over 40% in size); details: SERCaMP secreted luciferase ER calcium/proteostasis reporter; series mostly up to 76.3 µM
# Summary of the method: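 SH-SY5Y cells stably expressing GLuc-SERCaMP, treated 16 h with compound (primary 1.53, 7.67, 38.3 uM; confirmation 11 concentrations, up to 76.6 uM), then 100 nM thapsigargin for 4 h. Secreted Gaussia luciferase in medium read by coelenterazine luminescence.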
# [4] = Cell Viability qHTS for small molecule stabilizers of the endoplasmic reticulum resident proteome (AID 1508629; active = well fitted curve in the direction sought with a large enough effect; an effect the other way counts as inactive or inconclusive;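 note: potency is the fitted concentration of half-maximal effect; compound exposure about 46 h in total before the viability read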); details: cell viability counter-screen, 100 nM thapsigargin for final 4 h
# [5] = target: Cytochrome P450 2D6 (Homo sapiens) (UniProt P10635); experiment: Cytochrome P450 family 2 subfamily D member 6 (CYP2D6) small molecule antagonists: luciferase biochemical (cell-free) qHTS assay (AID 1645840); details: P450-Glo CYP2D6 enzyme, luciferin luminescence, 1 h; series mostly up to 57.4 µM; note: nearly all actives have a fitted effect of over 55% in size; note: potency is the fitted concentration of half-maximal effect
# Chain of Cytochrome P450 2D6 (Homo sapiens) (P10635 whole entry, looked up): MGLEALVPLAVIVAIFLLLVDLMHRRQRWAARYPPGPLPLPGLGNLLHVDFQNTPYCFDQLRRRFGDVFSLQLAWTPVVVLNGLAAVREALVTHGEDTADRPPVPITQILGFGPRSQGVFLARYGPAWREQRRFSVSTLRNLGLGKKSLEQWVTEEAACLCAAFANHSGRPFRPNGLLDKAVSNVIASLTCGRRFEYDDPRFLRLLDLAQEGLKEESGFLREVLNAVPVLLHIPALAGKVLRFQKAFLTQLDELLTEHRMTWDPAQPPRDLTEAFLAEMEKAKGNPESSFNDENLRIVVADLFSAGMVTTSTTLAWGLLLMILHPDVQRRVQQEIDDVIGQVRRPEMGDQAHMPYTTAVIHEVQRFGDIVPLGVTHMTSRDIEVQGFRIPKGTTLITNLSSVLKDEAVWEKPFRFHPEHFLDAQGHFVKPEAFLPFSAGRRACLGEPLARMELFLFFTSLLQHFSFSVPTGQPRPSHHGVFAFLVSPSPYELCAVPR
# Summary of the method: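 P450-Glo luminescent screen: recombinant CYP2D6 enzyme–proluciferin substrate mix preincubated with compound 10 min at room temperature, then NADPH regeneration added for 1 h at room temperature. Detection reagent added for 20 min; luciferin light read as relative luminescence units.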
# [6] = target: Cytochrome P450 3A4 (Homo sapiens) (UniProt P08684); experiment: Cytochrome P450 family 3 subfamily A member 4 (CYP3A4) small molecule antagonists: luciferase qHTS assay (AID 1645841); details: P450-Glo CYP3A4 enzyme assay, luciferin luminescence; series mostly up to 57.4 µM; note: potency is the fitted concentration of half-maximal effect; nearly all actives have a fitted effect of over 45% in size
# Chain of Cytochrome P450 3A4 (Homo sapiens) (P08684 whole entry, looked up): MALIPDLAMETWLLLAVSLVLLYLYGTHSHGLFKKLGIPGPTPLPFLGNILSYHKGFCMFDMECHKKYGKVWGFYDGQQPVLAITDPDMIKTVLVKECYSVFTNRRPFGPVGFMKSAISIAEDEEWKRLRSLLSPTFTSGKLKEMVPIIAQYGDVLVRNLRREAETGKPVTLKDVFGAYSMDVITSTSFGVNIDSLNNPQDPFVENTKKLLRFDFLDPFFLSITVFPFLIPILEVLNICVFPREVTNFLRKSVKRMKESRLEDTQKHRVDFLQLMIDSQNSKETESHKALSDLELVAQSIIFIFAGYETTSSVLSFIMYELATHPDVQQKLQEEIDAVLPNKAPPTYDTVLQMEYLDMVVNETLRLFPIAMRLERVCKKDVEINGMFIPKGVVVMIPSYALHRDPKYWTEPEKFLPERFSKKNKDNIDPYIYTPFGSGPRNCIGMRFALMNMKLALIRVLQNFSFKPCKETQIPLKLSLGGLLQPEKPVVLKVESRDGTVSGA
# Summary of the method: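 P450-Glo CYP3A4 enzyme with proluciferin substrate preincubated 10 min with compound at room temperature, then NADPH regeneration 1 h. Luciferin detection reagent added for 20 min; luminescence recorded. Ketoconazole positive control.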
structure (smiles),measurement,setting,value
O=C(/C=C/c1c(C(=O)O)[nH]c2cc(Cl)cc(Cl)c12)Nc1ccccc1,Potency,[1],21.3 µM (active)
COC(=O)C1=C(C)NC(C)=C(C(=O)OCCCN2CCC(c3ccccc3)(c3ccccc3)CC2)[C@H]1c1cccc([N+](=O)[O-])c1,Potency,[2],39.8 µM (active) and 44.7 µM (active)
same,outcome,[3],inactive
same,Potency,[4],25.1 µM (active) and 28.2 µM (active)
CCC(=O)N[C@@H]1Cc2ccccc2[C@H](c2ccccc2)C1,Potency,[5],9.52 µM (active)
same,Potency,[1],3.01 µM (active)
CNC1CCN(C(Cc2cccc(-c3ccncc3)c2)C(=O)c2sc3c(F)ccc(F)c3c2Cl)CC1 (stereo not drawn),Potency,[5],0.19 µM (active)
same,Potency,[6],0.12 µM (active)
same,Potency,[1],10.7 µM (active)
O=C(O)CCC(=O)C(=O)O,Potency,[5],inactive
same,Potency,[1],inactive
O=C(COc1ccc(Cl)cc1)NC1CCC(NC(=O)COc2ccc(Cl)cc2)CC1 (stereo not drawn),Potency,[5],inactive
same,Potency,[1],inactive
